ELG1 genotox – genotoxicity induction in ELG1-luciferase HEK293T cells; HEK293T ELG1-luciferase reporter, luminescence, 16 h; Potency, µM (highest dose often 46 µM), for the others: top-dose activity change, positive = activation, hits mostly activators; hit rate 1.3% among 330,000; AID 504466; further: % of control where 0% means no effect; nearly all actives have a fitted effect of over 60% in size
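Genotoxicity was scored as increased ELG1-luciferase reporter signal, measured by ONE-Glo luminescence (30 min, room temperature). Compound or vehicle exposure of the HEK293T reporter cells lasted 16 hr at 37°C.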
FLuc modulator – counter-screen for miR-21 project: firefly luciferase inhibitors or activators | P08659 | Potency, µM (titrated, usually from 57.5 µM), for the others: at the highest dose activity change, negative = inhibition, actives largely listed as inhibitors | purified FLuc, Km substrates, luminescence inhibition | AID 588342 | hit rate 6.9% among 360,000;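 further: plate controls were vehicle for no effect and reference inhibitor for full effect; nearly all actives have a fitted effect of over 55% in size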
Target sequence (P08659 whole entry, looked up): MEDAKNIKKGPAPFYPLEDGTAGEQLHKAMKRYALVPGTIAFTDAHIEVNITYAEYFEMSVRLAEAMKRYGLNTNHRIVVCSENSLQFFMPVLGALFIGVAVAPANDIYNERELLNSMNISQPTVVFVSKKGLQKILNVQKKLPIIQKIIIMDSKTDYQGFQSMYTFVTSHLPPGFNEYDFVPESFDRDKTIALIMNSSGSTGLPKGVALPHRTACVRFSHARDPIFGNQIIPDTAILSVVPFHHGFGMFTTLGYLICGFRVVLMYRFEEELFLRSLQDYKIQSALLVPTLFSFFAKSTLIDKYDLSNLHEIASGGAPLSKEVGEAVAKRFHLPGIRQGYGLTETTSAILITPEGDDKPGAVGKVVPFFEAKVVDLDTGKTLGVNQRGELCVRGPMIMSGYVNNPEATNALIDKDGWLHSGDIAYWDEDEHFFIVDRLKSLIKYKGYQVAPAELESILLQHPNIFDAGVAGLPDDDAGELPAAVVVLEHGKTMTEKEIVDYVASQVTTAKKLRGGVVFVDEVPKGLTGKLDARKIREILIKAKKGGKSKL
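Purified P. pyralis luciferase (10nM final) with 10uM D-luciferin and 10uM ATP (Km levels) in 50mM Tris acetate pH 7.5, 10mM Mg acetate, 0.01% Tween-20, 0.05% BSA; qHTS 6-point titration, ~60 µM downward; luminescence read.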
NPC1 prom act – activates the NPC1 promoter; Huh7 NPC1 promoter luciferase reporter, 24 h; Potency, µM (highest dose often 9.22 µM), for the others: at the highest dose activation, actives largely listed as activators; hit rate 2.4% among 320,000; AID 485313; further: % of control where 0% means no effect; nearly all actives have a fitted effect of over 60% in size
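Luminescence from an NPC1 promoter-driven luciferase reporter in stably transfected Huh7 cells was measured after 24 h compound treatment at 37 °C, followed by 10 min ambient incubation with luciferase detection reagent.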
Luc counter – Kinase-Glo luciferase inhibition (counter-screen); Kinase-Glo luciferase, ATP luminescence, 8 min; Potency, µM (top dose mostly 38.3 µM), for the others: at the top dose activity change, negative = inhibition, most hits filed as inhibitors; hit rate 0.28% among 200,000; AID 1379; further: on the % scale 0 is the no-effect control and ±100 the full control effect; nearly all actives have a fitted effect of over 60% in size
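Substrate mix (final 50 mM imidazole pH 7.2, 50 mM KCl, 7 mM MgCl2, 10 uM ATP, 0.01% Tween 20, 0.05% BSA) plus pin-tool compound, then Kinase-Glo detection mix; 8 min ambient, luminescence read.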
Rab9 prom act – activates the Rab9 promoter; Huh7 Rab9 promoter-luciferase reporter, luminescence, 24 h; AID 485297; hit rate 2.8% among 320,000; Potency, µM (titrated, usually from 9.22 µM), without a hit: at the top dose activation, negative = inhibition, actives largely listed as activators; further: % of control where 0% means no effect; nearly all actives have a fitted effect of over 60% in size
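Using Huh7 cells stably transfected with Rab9 promoter–luciferase, compounds were incubated 24 h at 37 °C, 5% CO2; luciferase luminescence was read 10 min after reagent addition.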
SMN2 splice enh – SMN2 splice variant enhancement. Potency, µM (highest dose often 46.1 µM), for inactives: top-dose activity change, positive = activation, actives largely listed as activators. hit rate 2.8% among 210,000. HEK293 SMN2-luciferase splicing reporter, luminescence, 30-36 h; further: % of control where 0% means no effect; nearly all actives have a fitted effect of over 55% in size
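HEK293 cells carry an SMN2 minigene-luciferase reporter in which exon 7 inclusion puts luciferase in frame. Cells were seeded at 2000 cells/well, attached for 10-12 hours, then exposed to compounds for 30-36 hours at 37C before ONE-Glo luminescence.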
* marks the source's active call; other numbers are inactive results; ? = inconclusive; / = no result given; [ ] = dose if it differs, or a comment. The list is not random: actives were taken first. Their share in the collection is about 7.5%. The call rests on the fitted dose curve; in most records, active means well fitted curve in the direction sought with a large enough effect; inconclusive means small, poorly fitted or top-dose-only effect, or another doubt; inactive means no such curve, though single readings can be large; an effect the other way counts as inactive or inconclusive. Potency means the concentration at half of the fitted maximal effect.

SMILES | ELG1 genotox | FLuc modulator | NPC1 prom act | Luc counter | Rab9 prom act | SMN2 splice enh
O=C(Nc1nc2ccccc2s1)c1cccn(Cc2ccccc2)c1=O | / | 0.76µM* | / | / | / | /
O=C(CCn1c(=O)oc2ccccc21)N1CCC2(CC1)OCCO2 | -1% | -9% | 9% | -3% | 3% | 5%
Cc1ccc(-n2c(C)cc(/C=C3/C(=O)NC(=O)N(C)C3=O)c2C)cc1 | 1% | 0.6µM* | -1% | -7% | -2% | -6%
O=c1[nH]c(O)c(/C=C2/C=CC(c3cc(Cl)ccc3Cl)=N2)c(=O)[nH]1 | 15% | 6.7µM* | -5% | / | -9% | /
CCC(C(=O)O)C1CCC(C)C(C(C)C(O)C(C)C(=O)C(CC)C2OC3(C=CC(O)[C@@]4(CC[C@](C)(C5CC[C@@](O)(CC)C(C)O5)O4)O3)C(C)CC2C)O1 (stereo partly specified) | / | / | / | -3% | / | -50%
O=C1NC(=S)N(c2ccc(F)cc2)C(=O)/C1=C\c1ccoc1 | 0% | 24µM* | -1% | / | -6% | /
Cn1nc(OC(=O)Nc2ccc(Cl)cc2)cc1C(F)(F)F | 18% | ? | 8% | 18% | 0% | ?
CCOc1ccc(OC(=O)c2ccc3c(=O)n4c(nc3c2)CCC4)cc1 | -4% | 12µM* | -1% | / | -3% | /
Cc1ccc(N2C(=O)NC(=O)/C(=C/c3ccc(-c4ccc(C(=O)O)c(Cl)c4)o3)C2=O)cc1 | -11% | 11µM* | -3% | -1% | -2% | 6%
COC(=O)[C@@H]1c2cc3c(c(O)c2[C@@H](O)C[C@]1(C)O)C(=O)c1c(O)cc2c(c1C3=O)O[C@H]1O[C@@]2(C)[C@@H](O)[C@H](N(C)C)[C@H]1O | / | / | / | -8%[7.66 µM] | / | 0%[9.22 µM]
CCn1nc(-c2ccccc2)nc2c(=O)n(C)c(=O)nc1-2 | 5% | ? | -2% | -4% | -31% | 7.1µM*
CCc1ccc(-c2nn(Cc3ccccc3)cc2C=O)cc1 | ? | 6.7µM* | 2.5µM* | -1% | 1µM* | 14µM*
CC1(C)N=C(N)N=C(N)N1c1cccc(C(=O)Nc2ccc(S(=O)(=O)F)cc2)c1 | / | / | / | -1%[7.66 µM] | / | 3%[9.22 µM]
O=C(Oc1ccc2ccc(OC(=O)N3CCCCCC3)cc2c1)N1CCCCCC1 | ? | 13µM* | 15% | -3% | 13% | -36%
O[N+]1=CC=CCC1=S.On1ccccc1=S.[Zn] | / | / | / | -7% | / | -89%
c1ccc(CCN2CCCCCC2)nc1 | / | / | / | -1%[7.66 µM] | / | -9%[9.22 µM]
Cc1ccc2nc3c(cc2c1)CC1(C(=O)N(C)C(=O)N(C)C1=O)C1COCCN31 (stereo unspecified) | ? | 15µM* | 20% | / | 23% | /
Cc1ccc(OC(=O)c2ccc(Br)o2)cc1 | 0% | 4.8µM* | -6% | -4% | -1% | -11%
N=C(N)SCc1ccc(Cl)c2ccccc12 (tested in a mixture with another compound) | / | / | / | -2%[7.66 µM] | / | 1%[9.22 µM]
NC(=O)c1cn(C2OC(CO)C(O)C2O)c2ncnc(N)c12 (stereo unspecified) | -18% | 11% | -33% | 2% | -37% | -108%
O=C(NCC(c1cccnc1)N1CCOCC1)Oc1ccccc1 (stereo unspecified) | ? | 15µM* | 20% | -1% | ? | 14µM*
CCOc1ccc2nc(NC(=O)c3cccn(Cc4ccccc4)c3=O)sc2c1 | / | 6µM* | / | / | / | /
CCOP(=S)(OCC)Oc1ccc([N+](=O)[O-])cc1 | / | / | / | / | / | 9%
COc1cc2c(cc1OC)C1C(=O)c3c(cc4c(c3O)C=CC(C)(C)O4)OC1CO2 (stereo unspecified) | / | / | / | -2% | / | -58%
Cc1cc(C=C2C(=O)N(C)C(=S)N(C)C2=O)c(C)n1C1CCCCC1 | -2% | 3.4µM* | -6% | -4% | 3% | -20%
SMILES | ELG1 genotox | FLuc modulator | NPC1 prom act | Luc counter | Rab9 prom act | SMN2 splice enh
Nc1ccc(S(=O)(=O)c2ccc(NCN3C(=O)NC(=O)C(=O)C3=O)cc2)cc1 | / | / | / | -2%[7.66 µM] | / | -13%[9.22 µM]
c1ccc2sc(NC3=NCCN3)nc2c1 | -4% | ? | ? | -1% | ? | ?
C/C(=C\c1ccc(N(C)C)cc1)[N+](=O)[O-] | 15% | ? | -11% | -6% | -7% | -17%
CC(C)CN(CC(C)C)c1ccc(C=C2C(=O)NC(=S)NC2=O)cc1[N+](=O)[O-] | -3% | -12% | 10% | -4% | 4% | -9%
C[C@H]1COC2=C1C(=O)C(=O)c1c2ccc2c1CCCC2(C)C | 13% | 21µM* | -2% | / | 14% | /
C1C[C@@H]2CN(CCCN3CCOCC3)[C@@H](C1)O2 | / | / | / | 3%[7.66 µM] | / | 4%[9.22 µM]
C=C(C)C(=O)OCC1CO1 (stereo unspecified) | / | / | / | / | / | 11%
CCOc1ccccc1Oc1coc2cc(OC(=O)c3ccco3)ccc2c1=O | 7% | 15µM* | 0% | -5% | -5% | ?
CCOc1ccc(-c2nc3ccc(-c4nc5ccc(N6CCN(C)CC6)cc5[nH]4)cc3[nH]2)cc1 | / | / | / | / | / | 4µM*
O=P(O)(O)c1ccccc1OCCOCCOCCOCCOc1ccccc1P(=O)(O)O | -6% | ? | 4µM* | -1% | 3.5µM* | 24%
CCCOC(=O)[C@@H]1[C@@H](C(=O)O)[C@H]2CC[C@@H]1O2 | / | / | / | -1%[7.66 µM] | / | -6%[9.22 µM]
Cc1nn(C(C)(C)C)c(C)c1/C=N/OC(=O)Nc1ccc(Cl)c(Cl)c1 | -12% | 0.19µM* | -24% | / | -38% | /
O=C1NC(=O)N(c2ccccc2)C(=O)/C1=C/c1ccc2c(c1)Cc1ccccc1-2 | 8% | 21µM* | -5% | 9% | 1% | 11%
CN(C)C(Cc1ccccc1)C(=O)c1c[nH]c2ccccc12 (stereo unspecified) | 0% | 24µM* | -1% | / | 1% | /
CCOc1ccc2nc(N3CCC(C(=O)Nc4ccc(Br)cc4F)CC3)sc2c1 | / | 15µM* | / | / | / | 13µM*
Cc1ccc(-n2c(C)cc(/C=C3/C(=O)NC(=O)N(Cc4ccco4)C3=O)c2C)cc1 | 1% | 19µM* | 0% | -1% | -1% | -19%
COc1ccc(C[C@@H](N)c2ccc(OC)cc2)cc1 | / | / | / | -4%[7.66 µM] | / | -10%[9.22 µM]
CCCCC(=O)N/N=C/c1c(O)n(Cc2ccco2)c(=O)[nH]c1=O | -1% | -2% | -3% | -4% | 1% | 5%
O=C(Nc1ccncc1)c1cccn(Cc2ccccc2)c1=O | 1% | -14% | -27% | 7% | -29% | -75%
O=C(Oc1ccccc1)c1cc2ccccc2o1 | 1% | 9.5µM* | 0% | -4% | 0% | 1%
Cc1cc(C=C2C(=O)NC(=S)NC2=O)c(C)n1C1CCCC1 | 21µM* | 1.5µM* | 0% | ? | 0% | 7%
Clc1ccc(C(c2ccc(Cl)cc2)C(Cl)Cl)cc1 | / | / | / | / | / | -16%
CN1C(=O)C(=Cc2ccc(Sc3ccccc3)o2)C(=O)N(C)C1=O | 13% | ? | -3% | -2% | -5% | -2%
COc1cc(/C=N/NC(=O)CN2CCCCC2)ccc1OCc1ccccc1 | ? | 12µM* | -2% | -4% | -2% | ?
COC(=O)c1c(C)ccc2c(O)c3c(cc12)C(=O)c1c2c(cc(O)c1C3=O)[C@@]1(C)O[C@@](C)(O2)[C@@H](O)[C@H](N(C)C)[C@H]1O | / | / | / | -10%[7.66 µM] | / | 12%[9.22 µM]
O=C(c1ccco1)c1cn(Cc2ccc(Cl)cc2)c2ccccc12 | 5% | ? | 2% | -1% | -1% | 4%
C=C(C)CCl | / | / | / | / | / | 4%

Screens: PubChem, National Center for Advancing Translational Sciences (NCATS)
